From PubChem
Most compounds without a hit are left out; they make up all but 9.5% or so of the library.
SARS PLP yeast – qHTS of Yeast-based Assay for SARS-CoV PLP | S. cerevisiae expressing SARS-CoV PLpro, growth rescue | Potency, µM (series often up to 32.9 µM), without a hit: at the top dose activity, positive = growth rescue, hits mostly activators | 330,000 compounds, 0.19% hits | AID 485353, 2010; further: 0% is about no effect; nearly all actives have a fitted effect of over 55% in size
RE007 growth inh – qHTS Assay for Inhibitors of the HIV-1 protein Vpr; S. pombe RE007 Vpr strain, BacTiter-Glo ATP luminescence, 24 h; 360,000 compounds, 0.21% hits; Potency, µM (series often up to 92.2 µM), for the others: at the highest dose activity change, negative = less growth, usual class: inhibitors; active means well fitted falling curve with a large enough effect; inconclusive means small, poorly fitted or top-dose-only effect; inactive means no such curve, though single readings can be large or run the other way; further: on the % scale 0 is the no-effect control and ±100 the full control effect; nearly all actives have a fitted effect of over 50% in size
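Fission yeast strain RE007, carrying one chromosomally integrated HIV-1 vpr copy, was seeded at OD 0.01 in PMG+AL medium with 23 nL pinned compound. After 24 h at 30 °C and 99% humidity, viability was read by BacTiter-Glo luminescence.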
Pf growth 48h – Primary qHTS for delayed death inhibitors of the malarial parasite plastid, 48 hour incubation; Potency, µM (doses to about 28.7 µM), for inactives: top-dose activity change, negative = inhibition, most hits filed as inhibitors; AID 504832, 2011; 310,000 compounds, 5.9% hits; P. falciparum luciferase growth in erythrocytes, 48 h; active means well fitted inhibition curve with a large enough effect; inconclusive means small, poorly fitted or top-dose-only effect, or another doubt; inactive means no such curve, though single readings can be large or run the other way; further: on the % scale 0 is the no-effect control and ±100 the full control effect
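Luciferase-expressing P. falciparum in infected erythrocytes (2% hematocrit, 0.1% parasitemia final) in RPMI 1640/0.5% Albumax were exposed to compound for 48 hours at 37 C, 5% CO2; growth read as luminescence.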
NS1 function inh – qHTS Assay for Inhibitors of Influenza NS1 Protein Function; Potency, µM (series often up to 46.1 µM), inactives show top-dose activity, positive = more growth; 270,000 compounds, 0.4% hits; AID 2326, 2010; further: actives are rising curves; nearly all actives have a fitted effect of over 50% in size
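Growth recovery, yeast-based: influenza A NS1 expressed in S. cerevisiae causes slow growth, and suppressors are detected by OD600. The parent strain without NS1 is used as positive control.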
Pf growth 96h – Primary qHTS for delayed death inhibitors of the malarial parasite plastid, 96 hour incubation; Potency, µM (titrated, usually from 28.7 µM), for inactives: top-dose activity change, negative = inhibition, hits mostly inhibitors; P. falciparum luciferase reporter growth, 96 h; 320,000 compounds, 6.9% hits; AID 504834, 2011; active means well fitted inhibition curve with a large enough effect; inconclusive means small, poorly fitted or top-dose-only effect, or another doubt; inactive means no such curve, though single readings can be large or run the other way; further: on the % scale 0 is the no-effect control and ±100 the full control effect
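Two parasite generations (96 h, 37 C, 5% CO2) of compound exposure in infected erythrocytes (0.05% parasitemia, 2% hematocrit). Luciferase-reporter P. falciparum; decreased luminescence indicates inhibited growth, aimed at apicoplast-acting delayed death.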
* marks the source's active call; other numbers are inactive results; u = inconclusive; x = not tested or not shown. Unless noted, the call rests on the fitted dose curve. Potency means the concentration at half of the fitted maximal effect.

SMILES	SARS PLP yeast	RE007 growth inh	Pf growth 48h	NS1 function inh	Pf growth 96h
CN(C)S(=O)(=O)c1ccc(NC(=O)COc2cccc3c2OC(C)(C)C3)cc1	0%	0%	u	x	u
CCC(C)Nc1ccc(NC(C)CC)cc1 (stereo unspecified)	3%	u	1µM*	x	1.2µM*
CC(C)N1CCc2c(sc(NC(=O)c3ccc(S(=O)(=O)N(C)CC4CCCO4)cc3)c2C(N)=O)C1 (stereo unspecified)	-2%	-7%	u	-4%	u
CCc1cccc(CC)c1NC(=S)N(CCN(C)C)C(C)c1cccnc1 (stereo unspecified)	-6%	-12%	0%	x	u
CC(Sc1nnc(Nc2ccccc2)s1)C(=O)Nc1nc(-c2ccccc2)cs1 (stereo unspecified)	-1%	2%	u	0%	u
CCCOc1ccc(C2c3c(oc4ccccc4c3=O)C(=O)N2CCN(CC)CC)cc1OC (stereo unspecified)	0%	-24%	1.5µM*	3%	u
O=C(/C=C/c1ccc2ccccc2n1)c1cc(Cl)ccc1O	-5%	16%	2.3µM*	11%	u
Cc1cccc(NC(=O)CCC2CCN(C(=O)c3ccc(C)s3)CC2)c1	5%	15%	u	12%	u
Cc1nc(NC(=O)C23CC4CC(CC(C4)C2)C3)sc1Cc1ccc2c(c1)OCO2	-20%	11%	u	-6%	1.7µM*
CC(C)(CO)[C@@H](O)C(=O)NCCCO	x	x	8%	x	1%
CCC1=[N+](C)CCn2c(C)ccc21	1%	-4%	x	-45%	15%
COc1cccc(C2CCCN2Cc2nc(-c3sccc3C)oc2C)c1 (stereo unspecified)	-2%	5%	u	-2%	-11%
CCCOc1ccccc1C1C(C(=O)OC)=CN(C(C)C)C=C1C(=O)OC	1%	1%	13µM*	-61%	x
CCOc1ccc(Cc2nnc(SCC(=O)c3ccc(OC)cc3)o2)cc1	4%	-12%	-16%	-59%	12µM*
O=C(O)C1C2C=CC(O2)C1C(=O)NCc1ccc(Cl)cc1 (stereo unspecified)	4%	35µM*	24%	-7%	x
Cc1ccc2nc(CSc3nnc4ccccn34)cc(=O)n2c1	-1%	6%	48%	x	83%
CN(C(=O)CCN1C(=O)/C(=C/c2ccccc2)SC1=S)C1CCS(=O)(=O)C1 (stereo unspecified)	0%	6%	u	3%	2.6µM*
CCOC(=O)C1CCCN(C(=O)c2cc(F)ccc2C)CC1 (stereo unspecified)	x	6%	x	x	x
CN1CCN(CCNC(=O)c2ccc(CS(=O)c3ccc(Br)cc3)o2)CC1 (stereo unspecified)	x	-9%	x	x	x
CCOC(=O)Nc1ccc2c(c1)N(C(=O)CN)c1ccccc1CC2	0%	3%	12µM*	u	u
COc1cccc(NC(=O)c2ccc3c(c2)N(C)CCS3)c1	-14%	-21%	9%	-1%	7.4µM*
CCCCCCCOC(=O)C[N+](C)(C)CCOC1CC2CCC1(C)C2(C)C (stereo unspecified)	-64%	27%	1.9µM*	-13%	13µM*
COc1ccc(NC(=O)CSc2nnc(CNC(=O)COc3ccc(Cl)cc3)o2)c(OC)c1	7%	-9%	13µM*	-1%	9.3µM*
CC(=O)Nc1cccc(N=NN2CCOCC2)c1	1%	6%	2%	0%	u
O=C(O)CCCC(=O)OCCCCc1cccs1	1%	-11%	18%	-66%	5.2µM*
SMILES	SARS PLP yeast	RE007 growth inh	Pf growth 48h	NS1 function inh	Pf growth 96h
CCOC(=O)C1=CNS(=O)(=O)NC1CCc1ccccc1 (stereo unspecified)	-3%	-1%	x	x	x
CC(C(=O)Nc1ccc2c(c1)OCO2)n1cnc2c1c(=O)n(C)c(=O)n2C (stereo unspecified)	0%	7%	5%	x	1%
O=C(NCCCN1CCCC1)c1ccc2c(c1)N(Cc1ccc(F)cc1)C(=O)c1ccccc1S2=O (stereo unspecified)	21%	-4%	u	u	-1%
CC(C)C(c1nnnn1C1CCCC1)N1CCCc2ccccc21 (stereo unspecified)	-32%	-6%	13µM*	-34%	-15%
CC1CCN(CCCNC(=O)c2ccc3c(Cl)c4c(nc3c2)CCCC4)CC1	-4%	-18%	13µM*	-2%	u
CCCCc1cc(=O)oc2cc(C)cc(OCC(=O)NCc3ccncc3)c12	13%	-3%	u	-5%	2.3µM*
NS(=O)(=O)c1cccc(NC(=O)CSc2nn(-c3ccccc3)c(=S)s2)c1	-2%	-3%	1.9µM*	-1%	1.2µM*
Cc1ccc(C(=O)Nc2cc([N+](=O)[O-])ccc2F)s1	2%	25%	20%	-2%	11%
CCOC(=O)[C@@H]1[C@H]2COc3ccccc3[C@H]2N2C(=O)N(c3ccc(C(F)(F)F)cc3)C(=O)[C@]12C	-23%	-11%	10µM*	-109%	5.2µM*
CC(=O)N1CCc2cc(S(=O)(=O)NCC(=O)NCc3ccccc3Cl)ccc21	-2%	-4%	-14%	-4%	9.3µM*
CC1=NN(C(N)=S)C(=O)C1N=Nc1ccc(Cl)cc1 (stereo unspecified)	1%	-11%	u	-19%	u
C[C@@H]1CN([C@@H](C)CO)C(=O)CCCn2nncc2CO[C@@H]1CN(C)S(=O)(=O)c1ccc(Oc2ccccc2)nc1	x	45%	x	x	x
CC(=O)N/N=C/C1=CCC2CC1C2(C)C (stereo unspecified)	-11%	-2%	-5%	x	7%
CCCN1C(=O)c2cc(C(=O)Nc3ccccc3OC)ccc2C1Nc1ccccc1OC (stereo unspecified)	0%	3%	10µM*	0%	u
O=[N+]([O-])c1ccccc1/C=N/Nc1nc(N2CCCC2)nc(N2CCCC2)n1	1%	-23%	7%	x	u
CCOc1ccc2nc(SCC(=O)Nc3cc4c(cc3C(C)=O)OCO4)[nH]c2c1	6%	-10%	-17%	7%	13µM*
COc1ccc(C(CNC(=O)c2[nH]c(C)c(C(C)=O)c2C)N2CCOCC2)cc1 (stereo unspecified)	12%	15%	u	x	u
CCCCNC(C(=O)Nc1ccc(Cl)c([N+](=O)[O-])c1)c1ccccc1 (stereo unspecified)	-22%	27%	u	-13%	12µM*
COc1ccc(N2C(=O)CCC(C(=O)NCc3ccccn3)C2c2ccc(OC)c(OC)c2)cc1 (stereo unspecified)	3%	-12%	4%	-2%	4.7µM*
CCO[C@@H]1OC(C(=O)N2CCN(Cc3ccc4c(c3)OCO4)CC2)=C[C@H](c2coc3ccccc3c2=O)[C@H]1CCCO	1%	1%	u	-6%	u
O=S(=O)(c1ccc(NC(=S)NC23CC4CC(CC(C4)C2)C3)cc1)N1CCCCC1	x	4%	x	x	x
